Calls of active or inactive are those of the source. The rule behind the calls is not given here.
Biological target: Muscarinic acetylcholine receptor M4 (Homo sapiens) (UniProt P08173)
Test: ACh response enhancement at M4 – CHO cells, human M4, selectivity assay for M5 PAM project (AID 651925)

Muscarinic acetylcholine receptor M4 (Homo sapiens), sequence (P08173 whole entry, looked up): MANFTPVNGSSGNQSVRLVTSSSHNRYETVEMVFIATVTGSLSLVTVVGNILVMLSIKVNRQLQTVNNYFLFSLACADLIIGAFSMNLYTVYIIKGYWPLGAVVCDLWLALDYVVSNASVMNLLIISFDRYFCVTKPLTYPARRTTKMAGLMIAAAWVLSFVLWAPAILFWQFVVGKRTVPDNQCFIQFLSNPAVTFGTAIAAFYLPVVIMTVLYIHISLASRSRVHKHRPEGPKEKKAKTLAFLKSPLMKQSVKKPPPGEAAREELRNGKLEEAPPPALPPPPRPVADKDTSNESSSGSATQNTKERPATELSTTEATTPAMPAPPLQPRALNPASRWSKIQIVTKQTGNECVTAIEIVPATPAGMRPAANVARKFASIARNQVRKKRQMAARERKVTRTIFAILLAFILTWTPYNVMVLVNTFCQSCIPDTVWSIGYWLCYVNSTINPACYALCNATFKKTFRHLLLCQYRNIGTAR

For `O=C1C(=O)N(CCOc2ccccc2)c2ccc(OC(F)(F)F)cc21`, which outcome is on record?
The outcome was “inactive”.
